Results: the supplement of paper PMC12350171
Where a name gives a salt, the structure may show the parent alone.

Assays:
Details in all cases: 20 µM
[1] = system: Haemophilus parainfluenzae; experiment: growth AUC normalised to DMSO control (fraction of control); higher = less growth inhibition, active = hit call of the paper
Outline: (§1)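 After two anaerobic passages, pathogens were added at a starting OD578 of 0.01 to pre-reduced mGAM plates holding compound at 20 μM with 1% DMSO; hemin and NAD were supplemented for Haemophilus parainfluenzae. Sealed with breathable membranes, plates were read at OD578 hourly for 24 h, in three biological replicates. The trapezoidal rule, applied up to the exponential-to-stationary transition, gave the growth-curve AUC, which was normalised to DMSO controls on the same plate.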

[2] = system: Salmonella enterica typhimurium; experiment: as above
Outline: as §1

Shigella flexneri = experiment: as above
Outline: as §1

Vibrio cholerae = experiment: as above
Outline: as §1

[3] = system: Yersinia pseudotuberculosis; experiment: as above
Outline: as §1

P. vulgatus RND KO = experiment: growth AUC normalised to DMSO control (median) (fraction of control); higher = less growth inhibition, active = hit call of the paper
Outline: (§2)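 In 96-well plates of mGAM seeded at OD578 0.01, strains that had been passaged twice overnight without oxygen were exposed to approved-drug library compounds at 20 μM with 1% DMSO. Hourly OD578 readings were taken for 24 h in an anaerobic incubator. The trapezoidal-rule area under the curve, with curves truncated at entry into stationary phase, was expressed relative to same-plate vehicle wells as the median of three biological replicates.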

P. vulgatus WT = experiment: as above
Outline: as §2

[4] = system: S. enterica typhimurium WT; experiment: as above
Outline: as §2

[5] = system: S. enterica typhimurium tolC KO; experiment: as above
Outline: as §2

Measured: growth AUC normalised to DMSO control
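Throughout, for growth AUC normalised to DMSO control (median): active when median AUC fell below 0.1.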

CN(C)C(=O)Oc1cccc([N+](C)(C)C)c1 [Neostigmine bromide]
inactive: [1] 1 | [2] 1 | Shigella flexneri 0.994 | Vibrio cholerae 1.01 | [3] 0.916 | P. vulgatus RND KO 1 | P. vulgatus WT 0.997 | [4] 1 | [5] 1.01

NC(=O)CN1CCCC1=O [Piracetam]
inactive: [1] 0.975 | [2] 0.991 | Shigella flexneri 0.957 | Vibrio cholerae 0.992 | [3] 0.993 | P. vulgatus RND KO 0.989 | P. vulgatus WT 0.982 | [4] 0.984 | [5] 0.996

O=C(NCNC(=O)NC1C(=O)NC(=O)N1CO)NC1C(=O)NC(=O)N1CO (configuration not stated) [Imidurea]
inactive: [1] 0.992 | [2] 1 | Shigella flexneri 0.995 | Vibrio cholerae 1.01 | [3] 1 | P. vulgatus RND KO 0.991 | P. vulgatus WT 1.01 | [4] 0.998 | [5] 0.996

C[C@]12COC(=O)C[C@@H]1CC[C@@H]1[C@@H]2CC[C@@]2(C)[C@H]1CC[C@]2(C)O [Oxandrolone]
inactive: [1] 0.995 | [2] 1.01 | Shigella flexneri 1 | Vibrio cholerae 1 | [3] 0.963 | P. vulgatus RND KO 1.03 | P. vulgatus WT 1.05 | [4] 1.01 | [5] 0.991

COc1ccc(OC)c(C(O)C(C)N)c1 (configuration not stated) [Methoxamine hydrochloride]
inactive: [1] 1 | [2] 1.01 | Shigella flexneri 0.984 | Vibrio cholerae 1.01 | [3] 0.991 | P. vulgatus RND KO 0.987 | [4] 1.01 | [5] 0.999
active: P. vulgatus WT 0.0385

C#C[C@]1(O)CC[C@H]2[C@@H]3CCC4=CC(=O)CCC4=C3C=C[C@@]21CC [Gestrinone]
inactive: [1] 1.03 | [2] 0.989 | Shigella flexneri 1.03 | Vibrio cholerae 1.01 | [3] 1.01 | P. vulgatus RND KO 1.01 | P. vulgatus WT 1.07 | [4] 1.01 | [5] 0.986

CCC1(CC)C(=O)C=CNC1=O [Pyrithyldione]
inactive: [1] 1.01 | [2] 0.992 | Shigella flexneri 1 | Vibrio cholerae 1.05 | [3] 1 | P. vulgatus RND KO 1.01 | P. vulgatus WT 1 | [4] 1.02 | [5] 0.998

CC[C@@H](CO)NC(=O)[C@@H]1C=C2c3cccc4[nH]cc(c34)C[C@H]2N(C)C1 [Methylergometrine maleate]
inactive: [1] 0.997 | [2] 0.985 | Shigella flexneri 0.966 | Vibrio cholerae 1.01 | [3] 0.998 | P. vulgatus RND KO 0.975 | P. vulgatus WT 0.952 | [4] 0.993 | [5] 1

CCC1(C)CC(=O)NC(=O)C1 [Bemegride]
inactive: [1] 1.02 | [2] 1.02 | Shigella flexneri 1.01 | Vibrio cholerae 1.05 | [3] 1.01 | P. vulgatus RND KO 1.03 | P. vulgatus WT 1.08 | [4] 1.02 | [5] 1.01

CN1C[C@H](CNC(=O)OCc2ccccc2)C[C@@H]2c3cccc4c3c(cn4C)C[C@H]21 [Metergoline]
inactive: [1] 0.925 | [2] 0.979 | Shigella flexneri 0.973 | Vibrio cholerae 0.893 | [3] 0.993 | P. vulgatus RND KO 0.886 | P. vulgatus WT 0.885 | [4] 0.992 | [5] 0.895

CC(=O)O[C@H]1C[C@@H]2CC[C@@H]3[C@H](CC[C@@]4(C)[C@H]3C[C@H]([N+]3(C)CCCCC3)[C@@H]4OC(C)=O)[C@@]2(C)C[C@@H]1[N+]1(C)CCCCC1 [Pancuronium bromide]
inactive: [1] 1.04 | [2] 1.01 | Shigella flexneri 1.05 | Vibrio cholerae 1.04 | [3] 1 | P. vulgatus RND KO 1.01 | P. vulgatus WT 1.04 | [4] 1.03 | [5] 1.01

CC(Cc1ccccc1)NCCC(c1ccccc1)c1ccccc1 (configuration not stated) [Prenylamine lactate]
inactive: [1] 1.05 | [2] 1.01 | Shigella flexneri 1.07 | Vibrio cholerae 1.02 | [3] 1.02 | P. vulgatus RND KO 1.04 | P. vulgatus WT 1.04 | [4] 0.993 | [5] 0.97

C=CCN1CC[C@]23c4c5ccc(O)c4O[C@H]2C(=O)CC[C@@]3(O)[C@H]1C5 [Naloxone hydrochloride]
inactive: [1] 1.01 | [2] 0.981 | Shigella flexneri 1.03 | Vibrio cholerae 1 | [3] 1.01 | P. vulgatus RND KO 1.03 | P. vulgatus WT 0.997 | [4] 1.01 | [5] 1
